# Pf Dd2 inh – inhibitors of Plasmodium falciparum Dd2 growth; P. falciparum Dd2 growth, SYBR Green, 72 h; Potency, µM (titrated, usually from 28.9 µM), without a hit: at the highest dose activity, negative = inhibition, most hits filed as inhibitors; 120,000 tested, 4.3% active; AID 1347417; active = well fitted inhibition curve with a large enough effect;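 note: plate controls were DMSO vehicle for no effect and reference drug for full effect; nearly all actives have a fitted effect of over 65% in size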
#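 Infected erythrocytes (Dd2, 0.3% parasitemia, 2.5% hematocrit final) are added to compound in RPMI-1640/Albumax II medium, grown 72 h at 37C in low oxygen, then lysed with saponin/Triton-X containing SYBR Green and read by fluorescence.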
# Starred values were filed as active, the others as inactive; i = inactive; [ ] = dose if it differs, or a comment. Shown is part of a subset that was picked to be rich in hits. Potency is the fitted concentration of half-maximal effect.
SMILES,Pf Dd2 inh
Cc1ccc(N2CCN(S(=O)(=O)c3cc(Br)cc4c3N(C(=O)C3CC3)CC4)CC2C)cc1 (stereo unspecified),i
COc1ccc(-c2nc3c(C)cccc3cc2CN(C)Cc2ncc[nH]2)cc1OC,i
COc1cc2c(cc1OC1CCCC1)NC(=O)C21CCN(c2ncc(F)cn2)CC1,i
O=C1COc2ccc(-c3ccsc3)nc2CN1Cc1ccc(C(F)(F)F)cc1,7.9µM*
CCN1CCCCC12Cc1ccccc1CN(C(=O)Cc1ccc(OC)cc1)C2 (stereo unspecified),11µM*
CC(=O)N1Cc2ccccc2CC2(CCCN2Cc2ccccc2)C1 (stereo unspecified),-8%
Cc1ccc2oc(C(=O)N3CCC(c4nc5ccccc5s4)CC3)c(C)c2c1,31%
Cc1nc(-c2cccs2)cc([C@H]2CN3CC[C@H]2C[C@@H]3CNC(=O)CSCC(=O)O)n1,-4%
CCOCC1(C)COc2ccc(C(=O)Nc3ccccc3)cc2N1 (stereo unspecified),i
OCC1(Cc2ccccc2Cl)CCN(Cc2cc3ccccc3o2)CC1,8.9µM*
CC[C@H]1CN(S(=O)(=O)c2ccc(OC)cc2)CC[C@H]1CC(=O)NCc1cccc2ccccc12,8%
COCCNC(=O)[C@H]1CN2CCC1C[C@@H]2Cn1cc(-c2cccc(N)c2)nn1 (stereo partly specified),-9%[44.1 µM]
COc1cc(NC(=O)[C@H]2CCC[C@H]2NC(=O)c2cnc(C)cn2)cc(OC)c1OC,-14%
CCOCCCNC(=O)c1ccc(CN2C(=O)NC3(CCS(=O)(=O)CC3)C2=O)cc1,17%
Cn1ccc(C(=O)N2CC(COc3ccccc3)C3(C2)CN(c2ccccc2)C3)n1 (stereo unspecified),-1%[44.1 µM]
Cc1ccc(C(=O)N2C[C@@H](CO)[C@H](c3ccncc3)C2)nc1,-5%
CCc1ccc(C(=O)c2cn(CC(=O)Nc3ccc(F)c(F)c3)c3cc(OC)c(OC)cc3c2=O)cc1,i
O=C(O)COc1ccc(-c2nccc3c2C(=O)N(Cc2c[nH]c4ccccc24)CC(CNC(=O)Cc2ccccc2)O3)cc1 (stereo unspecified),i
N#Cc1ccccc1CN1CCNc2nc(CN3CCN(CCO)CC3)n(Cc3ccccc3)c2C1=O,i
COc1cccc(C(=O)N2CCC3(CC2)N=C(c2ccc(C)cc2)NO3)c1,i
Cc1ccc2c(n1)N(C)[C@H](CO)CCN(Cc1cn(C)c3ccccc13)C2,11µM*
Cc1ccc(C(=O)N2CCN(c3nnc4cccc(C)n34)CC2)cc1F,i
CCC1(N2CCN(C(=O)COc3cccc(Cl)c3)CC2)CCN(C(=O)NC)C1 (stereo unspecified),10µM*
CCCN1CCC2(CCN(C(=O)COC)CC2)Oc2ccccc21,-18%[44.1 µM]
COC[C@@H]1CN(C(=O)CC2=CCCCC2)C[C@H]1c1nc(C2CC2)no1,0%
SMILES,Pf Dd2 inh
CNc1nccc(N2CCC(CC(=O)NCc3cc(OC)cc(OC)c3)CC2)n1,-19%
c1cnc2nc(C3CCCNC3)[nH]c2c1 (stereo unspecified),15%[44.1 µM]
Cc1nc(-c2ccco2)cc([C@H]2CN3CC[C@H]2C[C@@H]3CNC(=O)C2CC2)n1,i
Cc1nc(-c2cccs2)cc([C@H]2CN3CC[C@H]2C[C@@H]3CNS(C)(=O)=O)n1,i
C=C[C@H]1CN2CC[C@H]1C[C@@H]2CNC(=O)Nc1ccc(C(C)=O)cc1,-31%[44.1 µM]
COc1ccc(-c2nc(C3CC3)nc3c2CCN(Cc2cc(C)on2)CC3)cc1,2.5µM*
C#C[C@H]1CN2CC[C@H]1C[C@@H]2CNS(=O)(=O)c1ccc(Cl)cc1,5µM*
CC(C)Cc1cc(C(=O)N2CCc3nc(-c4ccccc4)[nH]c3C2)nc(=O)[nH]1,-21%
CCCCOC(=O)c1ccc(NC(=O)c2sc3nc(C)cc(C)c3c2N)cc1,-14%
Cc1cccc(CN2CCOc3c(O)cc(-c4ccccc4C)cc3C2)n1,8.9µM*
O=C1NC2(CCCN(Cc3cccnc3)C2)COc2ccccc21 (stereo unspecified),i
Cc1ccccc1NC(=O)CSc1nc2ccc(NC(=O)c3ccco3)cc2s1,11µM*
CN(Cc1cccc(C(F)(F)F)c1)C(=O)C(C)(C)C,-1%[44.1 µM]
CC(C)NC(=O)NC[C@H]1C[C@@H]2CCN1C[C@@H]2c1cc(-c2ccc3ccccc3c2)nn1C,6.3µM*
Cc1cc(C)c(NC(=O)Nc2csc3c2CCCC3)c(C)c1,86%[5.79 µM]
Cn1cc(-c2cnc3[nH]cc(CC(=O)Nc4ccccc4Cl)c3c2)cn1,-19%[44.1 µM]
C=C[C@H]1CN2CC[C@H]1C[C@@H]2CNS(C)(=O)=O,-13%[44.1 µM]
COCCOc1ccc2c(n1)CCN(C(=O)c1cccnc1)C2,29%
CCOc1ccc(C(=O)N2CCCN(c3cc(-c4ccc(Cl)cc4)[nH]n3)CC2)cc1,-19%
O=C(C1CCCC1)N1CC2(CCCN(Cc3ccc(Cl)cc3)C2)Cc2ccccc21 (stereo unspecified),13µM*
COC(=O)c1ccc2c(c1)N(Cc1ccccc1)C(=O)c1ccccc1S2(=O)=O,56%
Cc1c(F)cccc1NC(=O)N1CCC(OC2CCN(Cc3ccccc3)CC2)CC1,4.5µM*
CC(C)c1nncn1C1CCN(S(=O)(=O)c2cc(F)cc(F)c2)CC1,-9%
O=C1NCc2ccccc2CC12CCCCN2Cc1ccc(O)cc1 (stereo unspecified),-3%
COCC(=O)NC[C@H]1CCN(S(C)(=O)=O)C[C@H]1N(C)C,12%
SMILES,Pf Dd2 inh
CC(C)NC(=O)N(C1CC1)C1CCOC2(CCN(C(=O)Nc3ccccc3F)CC2)C1 (stereo unspecified),-6%
COc1ccc(C(=O)N[C@H]2CC[C@]3(C)CCC([C@H](C)C(=O)NCc4ccccc4OC)[C@H](O)[C@H]3[C@@H]2C)cc1 (stereo partly specified),i
O=C1NN=C(C2CC2)C12CCN([S+](=O)([O-])c1cccc(C(F)(F)F)c1)CC2,-12%
CC1CCN(S(=O)(=O)c2ccc3c(c2)oc(=O)n3CC(=O)NC(C)c2ccccc2)CC1 (stereo unspecified),11µM*
Cc1ccc(-c2cn[nH]c2C2CCCN(C(=O)CN3CCOCC3)C2)cc1 (stereo unspecified),-17%
CCN(CC)Cc1nc(C2(O)CCN(Cc3ccccc3)CC2)cs1,-16%[44.1 µM]
CC(C)C(=O)N1CC(Oc2ccccc2-c2nc(C3CC3)no2)C1,7%
O=C(O)CCC(=O)N1Cc2ccccc2CC2(CCCN2Cc2ccccc2)C1 (stereo unspecified),-14%
O=C(CCn1ccc(=O)[nH]c1=O)NC1CCCN(CCCc2ccccc2)C1 (stereo unspecified),-10%
COc1ccccc1OC1(C(=O)O)CCN(Cc2cnn(C(C)C)c2)CC1,-3%
Cn1cnc(S(=O)(=O)N2CCCC(Cc3noc(-c4ccccc4)n3)C2)c1 (stereo unspecified),i
O=C(NCC(c1ccc(Cl)cc1)N1CCCCC1)c1ccc(F)cc1 (stereo unspecified),-13%
O=C(NC1CCCN(c2cc(-c3ccc(F)cc3)[nH]n2)C1)c1ccc(F)cc1Cl (stereo unspecified),i
CC(=O)N1CC2(CCCN(Cc3cccc(C(N)=O)c3)C2)Cc2ccccc21 (stereo unspecified),-4%
CC(=O)NC1(C)CCN(Cc2ccc(-c3ccccc3OCc3ccccc3)cc2)C1 (stereo unspecified),13µM*
COc1ccccc1CNS(=O)(=O)c1cc(Br)cc2c1N(C(=O)C1CC1)CC2,1%
